The structures appear in SMILES notation. In all, about 16,000 compounds went through this assay and about 5,100 (32%) were called active. About 25% were inconclusive and are not listed. Calls come from the whole dose curve; as a rule, active = well fitted curve in the direction sought with a large enough effect; inconclusive = small, poorly fitted or top-dose-only effect, or effect the other way; inactive = no such curve, though single readings can be large or run the other way. Some of the results follow.

These results are taken from PubChem BioAssay AID1851 (National Center for Advancing Translational Sciences (NCATS), 2009).
% is set by controls: 0 for no effect and ±100 for the full control effect.

The target in the assay is Cytochrome P450 3A4 (Homo sapiens) (UniProt P08684). The experiment in a line: Cytochrome panel assay with activity outcomes. The conditions noted are these: recombinant CYP, pro-luciferin dealkylation, luminescence, p450-cyp3a4; series mostly up to 57.1 µM.
Sequence of Cytochrome P450 3A4 (Homo sapiens) (P08684 whole entry, looked up): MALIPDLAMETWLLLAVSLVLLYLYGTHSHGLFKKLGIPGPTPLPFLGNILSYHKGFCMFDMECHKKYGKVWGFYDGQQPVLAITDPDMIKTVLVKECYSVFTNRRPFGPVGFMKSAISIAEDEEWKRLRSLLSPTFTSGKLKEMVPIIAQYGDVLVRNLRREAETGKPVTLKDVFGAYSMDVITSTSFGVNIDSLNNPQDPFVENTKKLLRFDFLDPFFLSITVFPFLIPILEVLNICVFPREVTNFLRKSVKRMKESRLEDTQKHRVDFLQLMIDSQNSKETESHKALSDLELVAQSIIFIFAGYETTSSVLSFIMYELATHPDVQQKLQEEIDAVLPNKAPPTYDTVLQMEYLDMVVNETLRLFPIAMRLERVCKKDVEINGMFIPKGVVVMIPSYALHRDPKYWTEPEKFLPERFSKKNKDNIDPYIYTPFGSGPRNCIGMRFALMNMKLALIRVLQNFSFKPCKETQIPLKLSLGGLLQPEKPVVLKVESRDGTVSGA
In the case of `Nc1nc(NCc2ccccc2)nc(Nc2cccc(F)c2)c1[N+](=O)[O-]`, the AC50 (as a rule, the concentration at which the activity in the assay is half-maximal) was “inactive”. Turning to `Cc1nn(-c2ccccc2)c2c1C(=O)N(Cc1ccccc1)C(=O)C(C)(C)C2`, the activity, negative = inhibition was 1.57% [at 2.29 µM] (inactive). The same measure, in the same setting: with `CCOC(=O)N/N=C1/C[C@@H](O)[C@@H](O)[C@@H]2[C@@H]3C(=O)N([C@@H](C)c4ccccc4)C(=O)[C@H]3CC[C@@H]12` the figure was -20.9% [at 11.4 µM] (inactive). The same measure, in the same setting: with `Cc1ccccc1NC(=O)/C(=C/c1ccccc1)c1ccccc1` the figure was 12.5% [at 11.4 µM] (inactive).

Turning to `Cc1cc(C)n(-c2nc(Nc3ccccc3C)nc(-n3nc(C)cc3C)n2)n1`, the AC50 is 7.94 µM (active). `CC1=CC(=C2C(=O)c3ccccc3C2=O)C=C(C)N1Cc1ccco1`: the AC50 was 14.1 µM (active). Still for that read-out and setting: with `COC(=O)c1ccccc1NC(=O)C1CCN(C(=O)c2ccc(OC)cc2)CC1` the figure was 6.31 µM (active); with `COc1ccccc1-c1cc(Nc2ccn[nH]2)ncn1`, 3.98 µM (active). Consider `Cc1ccccc1S(=O)(=O)Oc1ccccc1C(=O)Oc1ccccc1`, for which the activity, negative = inhibition was -12.1% [at 2.29 µM] (inactive). Regarding `CCOC(=O)c1nnn(-c2nonc2N)c1-c1ccccc1`, the AC50 is 15.8 µM (active).

Take `COc1ccc(/C(C#N)=C/c2c(-c3ccc(Cl)cc3)nc3c(C)cccn23)cc1`: the AC50 is 2.82 µM (active). Same read-out and setting: with `COCCn1c(=O)c(-c2ccccc2)nc2cncnc21` the entry was “inactive”. As to `CO/N=C(/CNC(=O)c1cccc(Cl)c1)c1ccc(Cl)cc1`, the activity, negative = inhibition was -6.99% [at 2.29 µM] (inactive). In the case of `O=C(Cn1c(SCC(=O)N2CCc3ccccc3C2)nc2ccccc21)NC1CCCC1`, the AC50 is 3.55 µM (active). Consider `COC(=O)C1=C(C)N=C2SC(C)C(=O)N2C1/C=C/c1ccccc1` (stereo not drawn), for which the AC50 was 12.6 µM (active). Regarding `CCOC(=O)c1c(NC(C)=O)sc2c(OC)cccc12`, the AC50 was 2 µM (active). As for `CN(C)C(=O)c1ccc(-c2ccc3ncnc(NCc4ccccc4)c3c2)cc1`, the AC50 is 15.8 µM (active). With `COc1cccc(C2NC(c3cccc(OC)c3O)C(C)C(=O)C2C)c1O` (stereo not drawn), the AC50 is 12.6 µM (active). With `CCOC(=O)c1sc(C)c(C(=O)NCC(C)(C)CN(C)C)c1N`, the AC50 entry was “inactive”. `NC(=O)N1c2ccccc2C=Cc2ccccc21`: the activity, negative = inhibition was -8.2% [at 25.6 µM] (inactive). Take `Cc1ccc(NC(=O)C2(NC(=O)c3cccc(N4C(=O)CSC4c4ccccc4)c3)CCCCC2)cc1` (stereo not drawn): the AC50 was 2.82 µM (active).

In the case of `Cc1cccn2c(/C=N/OCc3ccc(F)cc3)c(-c3ccc(Cl)cc3)nc12`, the AC50 entry is “inactive”. Still for that read-out and setting: the result for `COc1cccc(-c2ccc3ncnc(N4CCN(C)CC4)c3c2)c1` reads 15.8 µM (active). Turning to `N[C@H](C(=O)O)[C@@H]1C[C@@H]1C(=O)O`, the AC50 entry is “inactive”. Regarding `Cc1ccc(C)c(NC(=O)Cn2nnc(C(=O)Nc3c(C)cccc3C)c2N)c1`, the AC50 is 12.6 µM (active). Same read-out and setting: the result for `CCCC[C@@H]1C[C@H]1C(NC(=O)c1ccc(C(F)(F)F)cc1)c1ccc(C(=O)OC)cc1` (stereo partly drawn) reads 5.01 µM (active); that for `N/C(=N\OC(=O)c1cc(-c2ccccc2)nc2ccccc12)c1ccc(Cl)cc1`, “inactive”. The same measure, in the same setting: the result for `Cc1ccccc1-c1cc(NCc2ccccc2)ncn1` reads “inactive”. As to `CN(C)CCCN1c2ccccc2C(C)(C)c2ccccc21`, the activity, negative = inhibition is -18.6% [at 11.4 µM] (inactive). Turning to `COc1cc(CNCc2cccs2)ccc1OCC(N)=O`, the AC50 result is “inactive”. For `Cc1ccc(/C=N/NC(=O)CSc2nc3ccccc3n2C)s1`, the activity, negative = inhibition was -26.5% [at 2.29 µM] (inactive). For the compound `O=C(O)C12CC3(C(=O)O)CC(C(=O)O)(CC(C(=O)O)(C1)C3=O)C2=O`, the activity, negative = inhibition is -8.55% [at 11.4 µM] (inactive). On to `CN1CCc2cc3c(cc2[C@@H]1[C@@H]1C(=O)Oc2c1ccc1c2OCO1)OCO3`, for which the AC50 is 1.26 µM (active).

With `Cn1c(CCC(=O)Nc2ccc(N3CCOCC3)cc2)nc(=O)c2ccccc21`, the activity, negative = inhibition was -13.8% [at 11.4 µM] (inactive). As for `COc1ccc(C[N+](C)(C)N)cc1OC`, the activity, negative = inhibition was -9.55% [at 11.4 µM] (inactive). For `O=C(c1cccc(F)c1)N1CCC[C@@]2(CCN(C(c3ccccc3)c3ccccc3)C2)C1`, the concentration at half-maximal activity (AC50) was 3.98 µM (active). As for `CC(C)c1ccc2c(c1)C(c1ccc(N3CCOCC3)cc1)=NNC(c1cccs1)=N2`, the activity, negative = inhibition is 9.44% [at 2.29 µM] (inactive).

Regarding `CC(=O)N1CC(=O)N(OCc2ccccc2)C1c1ccc(Cl)cc1Cl` (stereo not drawn), the AC50 was 10 µM (active). Same read-out and setting: with `c1ccc(-c2nc3ccccn3c2NCc2ccc3c(c2)OCO3)cc1` the figure was 0.501 µM (active). For the compound `CC(C)(CO)[C@H](O)C(=O)NCCCO`, the AC50 entry is “inactive”. Still for that read-out and setting: the result for `Cn1c(SCC(=O)Nc2ccccc2)nc(O)cc1=O` reads 3.55 µM (active); that for `c1ccc(-c2ccc3c(c2)c2c4n3CCN=C4CCC2)cc1`, “inactive”; that for `COc1ccc(CC(=O)Nc2ccc(-c3nnc(-c4ccccc4)o3)cc2)cc1`, “inactive”. Take `CCC(=O)NCCNC(=O)c1c(SC)nsc1SC`: the AC50 entry is “inactive”.

With `Cc1ccc(C(C(=O)NCc2ccco2)N(C(=O)CNC(=O)c2cccs2)c2ccc(C)cc2)cc1` (stereo not drawn), the AC50 is 1.12 µM (active).

For `O=C(c1ccccc1)N1CCSC1=S`, the AC50 result was “inactive”. The same measure, in the same setting: with `S=C(S)NCCCn1ccnc1` the figure was 1.58 µM (active); with `COc1ccc(OC)c(C2C3=C(COC3=O)Nc3cc4c(cc32)OCO4)c1` (stereo not drawn), 7.08 µM (active); with `CCOC(=O)CCc1c(C)nc2ncnn2c1C`, “inactive”. Same read-out and setting: with `COc1ccc(-n2nnnc2/C=C\Nc2ccccc2C(=O)c2ccccc2)cc1` the entry was “inactive”. Regarding `N#Cc1cc(-c2ccc(Cl)cc2)cnc1Sc1ccccc1`, the AC50 result was “inactive”. Still for that read-out and setting: the result for `COc1ccc(O[C@H]2C=C[C@@H](c3ccccc3)O[C@H]2CO/N=C2/c3cc(OC)ccc3O[C@@H](c3cccc(OC)c3)[C@H]2O)cc1` reads 3.16 µM (active). Turning to `NC(=O)c1ccc(-c2nc(-c3ccc4c(c3)OCO4)c(-c3ccccn3)[nH]2)cc1`, the AC50 was 10 µM (active).

As to `CC(CC(=O)O)(CC(=O)O)c1ccccc1`, the activity, negative = inhibition is 0.682% [at 11.4 µM] (inactive). Regarding `O=C1CN2CCN(CC2)CC(=O)Nc2ccc(cc2)S(=O)(=O)c2ccc(cc2)NC(=O)CN2CCN(CC2)CC(=O)Nc2ccc(cc2)S(=O)(=O)c2ccc(cc2)N1`, the activity, negative = inhibition was -29.8% [at 11.4 µM] (inactive). With `COc1ccc(C2C(C#N)=C(N)Oc3n[nH]c(C)c32)cc1CN1CCN(c2ccc(F)cc2)CC1` (stereo not drawn), the half-maximal activity concentration (AC50) is 8.91 µM (active). With `CSc1nsc(SCc2ccc(Cl)cc2)n1`, the AC50 result was “inactive”. As to `Cc1noc(C)c1-c1nccc(Nc2ccc(F)cc2)n1`, the AC50 was 12.6 µM (active). On to `CCOC(=O)c1c(NC(=O)CCc2ccc(CC)o2)sc(C)c1C`, for which the concentration at half-maximal activity (AC50) is 12.6 µM (active). Still for that read-out and setting: the result for `C=CCNC(=S)N1CCN(c2ncc3c(=O)c(C(=O)O)cn(CC)c3n2)CC1` reads “inactive”. Take `CN(C)c1ccc(-c2ccc3ncnc(NC4CC4)c3c2)cc1`: the concentration at half-maximal activity (AC50) is 3.16 µM (active). On the same count and under the same terms, with `CN1CCN(CC(O)c2ccccc2)CC1` (stereo not drawn) the entry was “inactive”; with `Cc1cccc(OCCSCc2nc3ccccc3[nH]2)c1`, 7.08 µM (active).

On to `COc1cc(CN2CCN(C(=O)CC(C)C)CC2)cc(OC)c1OC`, for which the AC50 result is “inactive”.

On to `CCNc1ncc2nc(-c3ccc(F)cc3)c(=O)n(C)c2n1`, for which the AC50 entry was “inactive”. The same measure, in the same setting: the result for `O=c1c(-c2cc(F)cc(F)c2)nc2cncnc2n1-c1ccccc1` reads “inactive”; that for `COc1cccc(OC)c1/C(O)=C(\C#N)c1nc2ccccc2[nH]1`, 2 µM (active); that for `O=C(c1ccco1)N1CCC2(CCCN(C(c3ccccc3)c3ccccc3)C2)CC1`, 12.6 µM (active). With `O=c1[nH]ncc2c3ccccc3n(Cc3ccccc3)c12`, the AC50 entry was “inactive”. Same read-out and setting: the result for `Cc1cccc(-n2cccc2)c1C#N` reads “inactive”.

Take `CCOC(=O)CSc1nc2ccccc2c(=O)n1CC1CCC(C(=O)NCc2ccco2)CC1` (stereo not drawn): the half-maximal activity concentration (AC50) was 5.01 µM (active). Same read-out and setting: with `C[C@H]1CN(S(=O)(=O)c2cccc3cnccc23)CCN1` the figure was 10 µM (active). Still for that read-out and setting: the result for `O=c1c2ccc([N+](=O)[O-])c3cccc(c32)c2nc3ccccc3n12` reads 0.891 µM (active); that for `CCn1c(SC)nnc1C1CCN(S(=O)(=O)c2ccc(OC)cc2)CC1`, “inactive”; that for `CCOc1ccc(N2C(=O)/C(=C/c3cccs3)N(CC(=O)OC)C2=S)cc1`, “inactive”. Still for that read-out and setting: the result for `COc1ccc(CNc2ccnc(-c3ccccc3OC)n2)c(OC)c1` reads 6.31 µM (active). With `COC(=O)c1ccc(C(=O)OC)c(NC(=S)N2CCN(c3ccccc3)CC2)c1`, the AC50 is 7.94 µM (active). The same measure, in the same setting: with `CCNc1ncc2nc(-c3ccccc3)c(=O)n(C)c2n1` the entry was “inactive”. Regarding `CC(C)(C)Nc1nc(N2CCCC2)nc(N2CCCC2)n1`, the activity, negative = inhibition was 11.3% [at 2.29 µM] (inactive). As for `COc1ccccc1CNc1ncncc1-c1ccc(C(=O)N(C)C)cc1`, the AC50 is 2.51 µM (active). Same read-out and setting: the result for `Cc1nn(C)cc1CNC(=O)CCC(=O)O` reads “inactive”. On to `O=C1Nc2ccccc2Nc2ncccc21`, for which the AC50 result was “inactive”. `CCCC(c1cc(C(C)(C)C)c(O)cc1C)c1cc(C(C)(C)C)c(O)cc1C`: the activity, negative = inhibition was 5.69% [at 11.4 µM] (inactive). As for `NC(=O)NCc1ccc(Cl)cc1`, the activity, negative = inhibition is 4.51% [at 11.4 µM] (inactive). As to `O=C(Nc1ccc2oc(=O)c(C(=O)O)cc2c1)Oc1ccccc1`, the activity, negative = inhibition was -5.24% [at 11.4 µM] (inactive).

For the compound `O=C(O)CCSCc1ccccc1`, the activity, negative = inhibition was -12.2% [at 11.4 µM] (inactive). The same measure, in the same setting: with `Fc1cccc(F)c1C(Nc1nncs1)Nc1nncs1` the figure was -16.1% [at 11.4 µM] (inactive). Take `O=C(N/N=C1\CCCc2ccccc21)c1ccc([N+](=O)[O-])cc1Cl`: the activity, negative = inhibition was -11.3% [at 2.29 µM] (inactive). Regarding `CCCCCSc1nncc(=O)[nH]1`, the activity, negative = inhibition is 2.96% [at 11.4 µM] (inactive). Turning to `CN[C@@H]1NC(=O)c2ccccc2N1Cc1ccc(F)cc1`, the activity, negative = inhibition is -12.4% [at 11.4 µM] (inactive). In the case of `Nc1cc(Cl)nc(N/N=C/c2ccccc2[N+](=O)[O-])n1`, the AC50 was 14.1 µM (active).

For the compound `CC(C)c1nc2ccccn2c1NC1CCCCC1`, the AC50 is 14.1 µM (active). With `C/C(CC/C(C)=N/O)=N/O`, the activity, negative = inhibition is -10.6% [at 11.4 µM] (inactive).
